{
  "source": "PubChem BioAssay AID463173",
  "about": "(ICCB-Longwood Screening Facility, Harvard Medical School, 2010)",
  "note": "In all, about 52,000 compounds went through this assay and about 4,300 (8.3%) were called active. The full list was thinned out, with actives kept by preference. A number with no mark means an inactive call. No stated cut-off is given here; in the data, active means survival mostly below about 52% (no sharp cut-off); inactive means mostly above about 56%.",
  "data": [
    {"system": "DeltatarO mutant", "assay": "growth inhibition of S. aureus wild type versus tarO mutant, primary screen, teichoic acid synthesis inhibitors, RN4220, OD600 (AID 463173)", "conditions": "OD600, 18 h, active compounds read low, screened at 18.75 µg/mL (by protocol)", "values": [
      {"compound": "CCCCc1ccc(NC(=O)Cn2nnc3sc4c(c3c2=O)CCC(C)C4)cc1", "note": "(stereo unspecified)", "survival": "58%"},
      {"compound": "Cc1ccc(CSc2nc3ccsc3c(=O)n2CCC(C)C)cc1", "survival": "-5% (active)"},
      {"compound": "COc1ccccc1NC(=O)c1cc2c(-c3ccccc3)nn(-c3ccccc3)c2s1", "survival": "89%"},
      {"compound": "Cc1ccc(-c2c(C(=O)NCCc3ccccc3)oc(=O)c3ccccc23)cc1", "survival": "91%"},
      {"compound": "N#CC(C#N)=Cc1cn(CC(=O)Nc2ccccc2)c2ccccc12", "survival": "66%"},
      {"compound": "CC(C)(C)c1ccc(-c2nc3cc(NC(=O)c4cccc(Br)c4)ccc3o2)cc1", "survival": "73%"},
      {"compound": "Cc1ccc2c(c1)c(=O)c1ccccc1n2CCCC(=O)Nc1ccc(C)c(C)c1", "survival": "43% (active)"},
      {"compound": "Cc1cccc(NC(=O)CSc2nc(C)cc(C)c2C(=O)Nc2ccc(Cl)cc2)c1", "survival": "44%"},
      {"compound": "CCCn1c(-c2cccc(Br)c2)nc2ccccc21", "survival": "-4% (active)"},
      {"compound": "O=C(c1noc2c1CCCCC2)N1CCN(c2cccc(C(F)(F)F)c2)CC1", "survival": "0% (active)"},
      {"compound": "Cc1cccc(C(C)C)c1NC(=O)c1ccc2c(c1)CCN2S(C)(=O)=O", "survival": "74%"},
      {"compound": "CC1CCC(NC(=O)c2ccc3c(c2)N(Cc2ccccc2)C(=O)c2ccccc2S3=O)CC1", "note": "(stereo unspecified)", "survival": "104%"},
      {"compound": "Cc1ccc(S(=O)(=O)N(CCO)Cc2ccccc2)cc1", "survival": "87%"},
      {"compound": "CCN(CC)CCCNC(=O)c1ccc2c(c1)sc1nc(-c3ccc(C)cc3)cn12", "survival": "24% (active)"},
      {"compound": "Cc1cccc(NC(=O)CSc2nc(=O)n(CCN3CCOCC3)c3c2CCC3)c1", "survival": "86%"},
      {"compound": "CCOC(=O)c1ccc(N2C(=O)c3n[nH]c(-c4ccco4)c3C2c2ccc(O)cc2)cc1", "note": "(stereo unspecified)", "survival": "40%"},
      {"compound": "CCOc1ccc(-c2nnc(Nc3ccc(S(N)(=O)=O)cc3)c3ccccc23)cc1", "survival": "56%"},
      {"compound": "Cc1ccccc1-c1nc(CNC(=O)Nc2ccccc2)c(C)o1", "survival": "89%"},
      {"compound": "Cc1nc2c(C(=O)NCCc3ccc(Cl)cc3)cnn2c(C)c1Cc1ccc(F)cc1", "survival": "69%"},
      {"compound": "CCCC(=O)Nc1nc2c(s1)CC(C(C)(C)C)CC2", "note": "(stereo unspecified)", "survival": "14% (active)"},
      {"compound": "Cc1ccc(Nc2c(-c3ccc(Cl)cc3)nc3sccn23)c(C)c1", "survival": "47%"},
      {"compound": "O=C(COCc1cc(-c2ccc3c(c2)OCO3)on1)NCc1ccc(F)cc1", "survival": "85%"},
      {"compound": "O=C(Nc1ccc2c(c1)OCCO2)C1CCCN(S(=O)(=O)Cc2ccccc2)C1", "note": "(stereo unspecified)", "survival": "102%"},
      {"compound": "O=C(Nc1nc2n(n1)C(c1ccc(F)cc1)C=C(c1ccccc1)N2)c1cccc([N+](=O)[O-])c1", "note": "(stereo unspecified)", "survival": "99%"},
      {"compound": "COCCn1c(SCC(=O)c2c[nH]c3ccccc23)nc2cc(C(=O)NC(C)C)ccc2c1=O", "survival": "55%"},
      {"compound": "COc1ccccc1CNC(=O)CS(=O)(=O)Cc1nc(-c2ccccc2C)oc1C", "survival": "63%"},
      {"compound": "CCCCOC(=O)c1ccc(NC(=O)c2sc3nc(C)cc(C)c3c2N)cc1", "survival": "65%"},
      {"compound": "Cc1c(-c2nsc(NC(=O)c3cccs3)n2)nnn1-c1ccc(Br)cc1", "survival": "77%"},
      {"compound": "COc1ccc(NC(=O)c2coc(C)c2)cc1", "survival": "82%"},
      {"compound": "CCOC(=O)c1cnc2cc(-c3ccc(C)cc3)nn2c1C", "survival": "74%"},
      {"compound": "COc1cccc2c1Oc1nc(-c3ccccc3)nc(SCC(=O)Nc3ccccc3)c1C2", "survival": "81%"},
      {"compound": "CCc1ccc(NC(=O)Cn2c(=O)n(CCC(C)C)c(=O)c3cccnc32)cc1", "survival": "76%"},
      {"compound": "CCS(=O)(=O)c1ncc(Cl)c(C(=O)NCc2ccccc2)n1", "survival": "50%"},
      {"compound": "CCN(C(=O)c1cc2c(=O)oc3ccccc3c2s1)c1cccc(C(F)(F)F)c1", "survival": "145%"},
      {"compound": "CCOc1ccccc1NC(=O)c1cc(S(=O)(=O)NC2CCCC2)ccc1F", "survival": "81%"},
      {"compound": "Cc1ccc(-c2nnc(Nc3ccc(O)cc3)c3ccccc23)cc1S(=O)(=O)N1CCCCC1", "survival": "104%"},
      {"compound": "CC(C)Cn1c(N2CCN(C(=O)Nc3ccc(Cl)cc3)CC2)nc2ccccc21", "survival": "102%"},
      {"compound": "COCCNC(=O)CN1C(=O)COc2ccc(S(=O)(=O)N3CCOCC3)cc21", "survival": "88%"},
      {"compound": "Cc1nn(-c2ccccc2)c2sc(C(=O)N/N=C/c3ccccc3)cc12", "survival": "110%"},
      {"compound": "Cc1nc(N2CCCC2)c2c(C(=O)Nc3ccc(Br)cc3F)c(C)oc2n1", "survival": "25% (active)"},
      {"compound": "Cc1nc2c3ccccc3nc(NNC(=O)CCC(=O)N3CCN(c4cc(Cl)ccc4C)CC3)n2n1", "survival": "55% (active)"},
      {"compound": "Cc1ccn2c(Nc3ccccc3C)c(-c3ccc(N4CCOCC4)cc3)nc2c1", "survival": "89%"},
      {"compound": "Cc1ccc(CN(C(=O)COc2ccc(C(C)C)cc2)C2CCS(=O)(=O)C2)o1", "note": "(stereo unspecified)", "survival": "87%"},
      {"compound": "Cc1ccc(C)c(NS(=O)(=O)c2ccc3c4c(cccc24)C(=O)N3)c1", "survival": "52% (active)"},
      {"compound": "O=C(Nc1ccccc1)c1ccc(Cl)c(S(=O)(=O)Nc2ccccc2)c1", "survival": "43% (active)"},
      {"compound": "CCOC(=O)C1CCN(C(=O)c2ccc3c(=O)n4nc(Nc5ccccc5)sc4nc3c2)CC1", "survival": "117%"},
      {"compound": "Cc1cc(C)cc(NC2=C(c3ccccc3)C(=O)c3ccccc32)c1", "survival": "39% (active)"},
      {"compound": "COc1ccc(C2=NN(C(=O)CCC(=O)O)C(c3ccccc3F)C2)cc1OC", "note": "(stereo unspecified)", "survival": "89%"},
      {"compound": "Fc1ccc(-c2nc(Nc3ccc(F)c(Cl)c3)nc3c2COc2ccccc2-3)cc1", "survival": "55%"},
      {"compound": "COC(=O)c1ccc(NC(=O)CCc2c(C)nc3c(c(C)nn3C(C)(C)C)c2C)cc1", "survival": "59%"},
      {"compound": "O=C(NC1CCCCC1)C(Cc1ccccc1)N1C(=O)C2C3C=CC(C3)C2C1=O", "note": "(stereo unspecified)", "survival": "92%"},
      {"compound": "O=C(CN1CCN(Cc2ccccc2Cl)C1=O)NCc1ccccc1Cl", "survival": "67%"},
      {"compound": "Cc1nc(N2CCN(C(=O)c3ccco3)CC2)c2c3c(sc2n1)CC(C(C)(C)C)CC3", "note": "(stereo unspecified)", "survival": "77%"},
      {"compound": "CCOc1ccc(Nc2c(S(=O)(=O)c3ccccc3)cnc3ccc(CC)cc23)cc1", "survival": "34% (active)"},
      {"compound": "Cc1c(Cl)cccc1-c1ccc(CNc2ccc3[nH]c(=O)[nH]c3c2)o1", "survival": "51%"},
      {"compound": "Cc1ccccc1-c1noc(-c2ccc(NC3CCCC3)c([N+](=O)[O-])c2)n1", "survival": "66%"}
    ]}
  ]
}
